# Experimental data published in PubChem BioAssay AID585 (National Center for Advancing Translational Sciences (NCATS), 2007).
# About 1,300 (1.8%) of roughly 71,000 compounds were called active. Entries that show only a call come without a potency. The sample holds actives, similar compounds and a random draw of the others, so the mix is not that of the screen. Calls come from the whole dose curve.
# Target: Beta-lactamase (Escherichia coli (strain K12)) (UniProt P00811)
# Experiment: Promiscuous and Specific Inhibitors of AmpC Beta-Lactamase (assay without detergent)
# Conditions: AmpC nitrocefin hydrolysis, absorbance 480 nm, no detergent; series mostly up to 28.7 µM
# Experimental: NIH Molecular Libraries Screening Centers Network [MLSCN]
# NIH Chemical Genomics Center [NCGC]
# PI Name: Shoichet, Brian K.
# This aggregation profiling approach exploits the sensitivity of aggregate formation to detergent. Inhibition of b-lactamase is measured in the presence and absence of 0.01% Triton X-100. See Pubchem assay "Promiscuous and Specific Inhibitors of AmpC Beta-Lactamase (assay with detergent)" for related screen. Compounds that inhibit only in the absence of detergent are considered likely promiscuous aggregators.
# A screen of 1,030 compounds was performed in Brian Shoichet's lab in 96-well format. AmpC activity was measured by following the absorbance at 480 nm. Nitrocefin is a chromogenic substrate: while nitrocefin is yellow (lmax 390 nm), the product of its hydrolysis is red (lmax 486 nm, 17,000 M-1). AmpC beta lactamase was provided by Brian Shoichet and Brian Feng, UCSF.
# NCGC Assay Protocol Summary:
# 20 mM phosphate buffer, pH 7.0
# Triton X-100: No Detergent screen: 0.0001%, Detergent screen: 0.01%.
# Buffer in columns 3 and 4 as negative control (no enzyme).
# 5.3 nM AmpC in columns 1, 2, 5-48. Titration of UCSF compound 9 control (from 10 mM, then 1:2) pin-transferred to column 2. Column 1 is neutral (100% activity).
# Six uL of reagents were dispensed to 1536-well Greiner black clear bottom plates. Compounds and controls (23 nL) were transferred via Kalypsys PinTool. The plates were incubated for 15 min at room temperature, and then 2 uL of 800 uM solution of nitrocefin was added to start the reaction. The plates were immediately transferred to and read every 20 seconds for 4 min on ViewLux (Perkin-Elmer) High-throughput CCD imager using 480 nm absorbance protocol. During dispense, reagent bottles were kept submerged into 4 deg C water bath.
# Keywords: NIH Roadmap, MLSCN, MLI, MLSMR, qHTS, NCGC, AmpC Beta-Lactamase, Aggregation.
# Potency is the fitted concentration of half-maximal effect.
# Chain of Beta-lactamase (Escherichia coli (strain K12)) (P00811 whole entry, looked up): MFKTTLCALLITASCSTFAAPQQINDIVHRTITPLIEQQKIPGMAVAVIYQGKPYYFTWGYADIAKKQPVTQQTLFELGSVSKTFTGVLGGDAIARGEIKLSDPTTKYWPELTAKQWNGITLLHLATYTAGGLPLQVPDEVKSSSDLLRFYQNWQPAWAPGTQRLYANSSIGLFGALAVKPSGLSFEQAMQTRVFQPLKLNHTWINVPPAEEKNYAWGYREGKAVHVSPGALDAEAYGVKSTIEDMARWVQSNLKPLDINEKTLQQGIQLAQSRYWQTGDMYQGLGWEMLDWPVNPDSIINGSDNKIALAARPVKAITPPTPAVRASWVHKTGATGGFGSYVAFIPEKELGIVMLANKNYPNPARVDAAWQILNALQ
row,SMILES,Potency
1,COc1ccc2oc(C)c(NC(C)=O)c2c1,inactive
2,CCOC(=O)N1CCC(NC(=O)Cc2cn(C)c3ccccc23)CC1,inactive
3,N#CC1=C(N)Oc2n[nH]c(CSc3ccccc3)c2C12C(=O)Nc1ccccc12 (stereo unspecified),inactive
4,N#Cc1ccccc1-n1c(N)c(C(=O)N2CCCC2)sc1=S,inactive
5,CC(C)C[C@@H](CC(=O)N[C@@H](CCC(=O)O)CC(=O)O)NC(=O)[C@@H]1CCCC[C@H]1NC(=O)C[C@@H](NC(=O)C[C@H](Cc1c[nH]c2ccccc12)NC(=O)[C@@H]1CCCC[C@H]1N)C(C)C,inactive
6,c1ccc(-c2cn3cccnc3n2)cc1,inactive
7,CC(C)(O)C#Cc1ccc(C(=O)N2CCC(C(N)=O)(N3CCCCC3)CC2)cc1,inactive
8,CC(C)(C)c1cc(C(=O)NCc2cccnc2)ccn1,inactive
9,CCN1CCN(Cc2c(O)ccc3c(=O)c(-c4ccc(OC)c(OC)c4)c(C(F)(F)F)oc23)CC1,inactive
10,O=C(CN1C(=O)COc2ccccc21)NCCN1CCc2ccccc2C1,inactive
11,Nc1nc2n(n1)C(c1ccco1)CC(c1ccc(Cl)c(Cl)c1)N2 (stereo unspecified),inactive
12,CCOc1ccccc1C1CC(c2ccccc2)Nc2nc(N)nn21 (stereo unspecified),3.98 µM [single pt active] (active)
13,O=C(Nc1nc2ccc(S(=O)(=O)N3CCCC3)cc2s1)C1CCCO1 (stereo unspecified),inactive
14,CCn1cc(C(=O)NCC2CCCO2)c(=O)c2cc(S(=O)(=O)N3CCCCC3)ccc21 (stereo unspecified),inactive
15,CN(C)c1nc(N)nc(CSc2nnnn2-c2cccc3ccccc23)n1,inactive
16,COC(=O)[C@H](C)NC(=O)Nc1ccc(OC(F)(F)F)cc1,inactive
17,O=C(CN1C(=O)COc2ccccc21)Nc1ccc(F)cc1,3.98 µM [single pt active] (active)
18,CC(C)c1nnc(NC(=O)C2CCCN2S(=O)(=O)c2ccc(Cl)cc2)s1 (stereo unspecified),inactive
19,Cc1c2cn[nH]c(=O)c2c(C)n1Cc1ccc(F)cc1,inactive
20,COc1ccc(C2CC(c3ccc(Cl)cc3Cl)Nc3nc(N)nn32)cc1OC (stereo unspecified),inactive
21,O=C(CCn1c(=O)[nH]c2ccccc2c1=O)NCCCN1CCN(c2cccc(Cl)c2)CC1,inactive
22,Clc1ccc(C2CC(c3cccs3)n3ncnc3N2)cc1Cl (stereo unspecified),inactive
23,CCOC(=O)N1CCC(Nc2c(NCCN3CCN(c4cccc(Cl)c4)CC3)c(=O)c2=O)CC1,3.98 µM [single pt active] (active)
24,Cc1ccc(-c2nc(CS(=O)CC(=O)N3CCN(c4ncccn4)CC3)c(C)o2)cc1 (stereo unspecified),inactive
25,Cc1ccc(C2CC(c3cccc(Br)c3)n3nc(N)nc3N2)cc1 (stereo unspecified),inactive
26,C=C1c2cc(CC)ccc2NC(=O)N1c1ccc(C)cc1,3.98 µM [single pt active] (active)

row,SMILES,Potency
1,CCOC(=O)c1ccc(NC(=O)CS(=O)(=O)c2cn(CC)c3ccccc23)cc1,inactive
2,Cc1ccc(CNC(=O)CCCNC(=O)c2ccc(Cl)cc2)n1C,inactive
3,Cc1ccc2nc(NC(=O)C3CCN(S(=O)(=O)c4ccc5c(c4)oc(=O)n5C)CC3)sc2c1,3.98 µM [single pt active] (active)
4,O=C(CCCn1c(=O)[nH]c2cc(Cl)ccc2c1=O)NCCN1CCN(c2ccccc2)CC1,inactive
5,Oc1ccc(O)c2c(O)cccc12,0.631 µM (active)
6,CC(=O)Nc1cc2ccc(OC(C)=O)cc2oc1=O,3.98 µM [single pt active] (active)
7,COc1cccc2c(=O)n(CC(=O)N3CCCCCC3)ccc12,inactive
8,CN/C(=C\[N+](=O)[O-])NCCSCc1csc(CN(C)C)n1,inactive
9,C=CC(=C)CCC=C(C)C,inactive
10,CCOc1ccc(N(CC(=O)OC)S(=O)(=O)c2c(C)noc2C)cc1,inactive
11,CCn1c(=N)c(S(=O)(=O)c2ccc(F)cc2)cc2c(=O)n3ccccc3nc21,inactive
12,O=C(NCc1cccnc1)c1ccc(CS(=O)(=O)c2ccc(Br)cc2)o1,3.16 µM (active)
13,CCOc1ccc(C(C)C)cc1S(=O)(=O)n1nc(C)cc1C,inactive
14,Cn1c(C(=O)NCCCN2CCN(c3cccc(Cl)c3)CC2)cc2c(=O)n(C)c3ccccc3c21,3.98 µM [single pt active] (active)
15,Cc1ccccc1S(=O)(=O)Cc1ccc(C(=O)NCCN2CCCCC2C)o1 (stereo unspecified),inactive
16,C=CCNc1nnc(SCC(=O)N2CCCCC2)c2ccccc12,inactive
17,CNC(=O)CSc1nnnn1-c1ccc(C)cc1C,inactive
18,COC(=O)C1=C(C)Nc2ncnn2C1c1ccco1 (stereo unspecified),inactive
19,CCOC(=O)c1sc(=S)n(-c2cccc(OC)c2)c1N,inactive
20,COc1cccc(NC(=O)CN(C)S(=O)(=O)c2ccc(C)cc2)c1,inactive
21,O=C(NCCN1C(=O)C2C3C=CC(C3)C2C1=O)Nc1ccccn1 (stereo unspecified),3.98 µM [single pt active] (active)
22,COC(=O)N1CCC2(CCCN(Cc3ccccc3OC)C2)CC1,inactive
23,CCN(CC)C(=O)CSc1nnc(-c2cccc(OC)c2)o1,inactive
24,Cn1c(C(=O)NCCN2CCc3ccccc3C2)cc2c(=O)[nH]c3ccccc3c21,inactive
25,Cc1ccc(NC(=O)CS(=O)CC(=O)N(c2ccccc2)C(C)C(=O)NC2CCCC2)cc1 (stereo unspecified),inactive
26,COc1cc2ccccc2cc1C(=O)Nc1ccc(S(=O)(=O)Nc2cc(C)on2)cc1,inactive

row,SMILES,Potency
1,COc1cc2c(cc1OC)C(c1ccncc1)CC(=O)N2 (stereo unspecified),inactive
2,O=C(CN1C(=O)C2C3C=CC(C3)C2C1=O)NCCc1ccccc1Cl (stereo unspecified),inactive
3,CCN1CCCC1CNC(=O)c1cc2c(=O)n(C)c3ccccc3c2n1C (stereo unspecified),3.98 µM [single pt active] (active)
4,COc1ccc(CCNC(=O)C2CCCN(Cc3nc(-c4cccc(Cl)c4)oc3C)C2)cc1OC (stereo unspecified),inactive
5,CCCNS(=O)(=O)c1ccc(CCC(=O)NCc2cccnc2)cc1,inactive
6,Cn1c(=O)oc2cc(S(=O)(=O)N3CCC(C(=O)Nc4ccc(OC(F)(F)F)cc4)CC3)ccc21,inactive
7,C=CCNC(=O)C1CC=CCC1C(=O)O (stereo unspecified),inactive
8,CC1=CC(=O)C2=C(C)C[C@H](O)[C@@H]3[C@@H](OC(=O)[C@H]3C)[C@H]12,inactive
9,O=C(c1ccco1)N1CCN(C(=O)C2c3ccccc3Oc3ccccc32)CC1,inactive
10,O=C(CCCn1c(SCC(=O)c2ccc(F)cc2)nc2ccccc2c1=O)NCc1ccco1,inactive
11,COc1ncnc2c1N=C1CC(C)(C)CC(N)=C1S2,inactive
12,O=C(c1ccco1)N1CCN(C(=O)C2CC(c3ccc(F)cc3)=NO2)CC1 (stereo unspecified),3.98 µM [single pt active] (active)
13,CCCN1CCN(CCCNC(=O)CN2C(=O)COc3ccccc32)CC1,inactive
14,COc1ccccc1NC(=O)C1=C(C)Nc2nnnn2C1c1cccc(Br)c1 (stereo unspecified),inactive
15,COC(=O)c1c(NC(=O)CSc2nc3c(c(=O)n(C)c(=O)n3C)n2C(C)C)sc(C)c1C,inactive
16,CCOC(=O)N1CCC(NC(=O)c2cnn3ccccc23)CC1,3.98 µM [single pt active] (active)
17,COc1ccc(Cc2nnc(NS(=O)(=O)Cc3ccccc3)s2)cc1,inactive
18,CCOc1ccc(OCC)c(NC(=O)C2CCN(S(=O)(=O)c3c(C)noc3C)CC2)c1,inactive
19,COc1ccc2c(c1)OC(O)(C(F)(F)C(F)F)CC2=O (stereo unspecified),inactive
20,C=CCSc1nnc(Cn2c(=O)sc3ccccc32)n1C,3.98 µM [single pt active] (active)
21,COc1ccc(C(=O)Nc2nncs2)c(OC)c1,3.98 µM [single pt active] (active)
22,O=C(Oc1cccnc1)c1cc2ccccc2oc1=O,12.6 µM (active)
23,Cc1ccc(NC(=O)C2CCCN(S(=O)(=O)c3c(C)noc3C)C2)c(C)c1 (stereo unspecified),inactive
24,CCOC(=O)N1CCN(C(=O)CSc2ccc(Cl)cc2)CC1,inactive
25,Cn1cccc1C(=O)NC(=O)COC(=O)Cc1coc2ccc3ccccc3c12,12.6 µM (active)
26,COc1cc(C[C@H](C)N)c(OC)cc1I,inactive

row,SMILES,Potency
1,c1ccc(Nc2nc(-c3ccncc3)cs2)nc1,inactive
2,Oc1c(Cl)cc(Cl)c(Cl)c1Cc1c(O)c(Cl)cc(Cl)c1Cl,5.01 µM (active)
3,CCOC(=O)CNC(=O)CSc1nnc(COc2ccc(Cl)cc2)n1CC,inactive
4,CN1CCN(CCCNC(=O)c2cc3c(=O)oc4ccccc4c3s2)CC1,inactive
5,CCn1nnc(NC(=O)c2c(OC)cccc2OC)n1,inactive
6,CC1CCN(c2oc(-c3ccccc3F)nc2C#N)CC1,inactive
7,Cc1ccc(SCc2cc(=O)[nH]c(N3CCCCC3)n2)cc1,inactive
8,O=C(c1csnn1)N1CCC[C@@]2(CCN(c3cccc(-c4ccccc4)c3)C2)C1,inactive
9,CCOC(=O)N1CCN(C(=O)C2CC(c3ccc(F)cc3)=NO2)CC1 (stereo unspecified),3.98 µM [single pt active] (active)
10,COc1ccc(CCN(C)CCN2C(=O)c3ccccc3C2=O)cc1OC,inactive
11,Fc1ccc2nc(Nc3nc4c(s3)CCCC4)sc2c1,inactive
12,CCn1c(=O)cc(OCC(=O)NCCCN2CCN(c3cccc(Cl)c3)CC2)c2ccccc21,inactive
13,CCOC(=O)Cc1csc(NC(=O)C(C)(C)C)n1,inactive
14,O=C(C1=C(O)C(=O)N(c2ncccn2)C1c1cccs1)c1ccco1 (stereo unspecified),inactive
15,O=c1cc(-c2ccc(O)c(O)c2)oc2cccc(O)c12,inactive
16,CN1CCN(S(=O)(=O)c2ccc3[nH]cc(C(=O)O)c(=O)c3c2)CC1,inactive
17,CCOc1ccc(NC(=O)CCC(=O)n2nc(C)cc2C)cc1,inactive
18,COc1ccc(C)cc1S(=O)(=O)NC1CCCCC1,inactive
19,CC(=O)Nc1ccn(Cc2c(F)cccc2Cl)n1,inactive
20,Cc1ccc(C(=O)NCC(=O)O)cc1S(=O)(=O)N1CCCCC1,inactive
21,CC(=O)OC(C(=O)NCCc1ccccc1)c1cccnc1 (stereo unspecified),inactive
22,COc1ccc(CCn2nnnc2C(c2ccccc2)N2CCN(C)CC2)cc1OC (stereo unspecified),inactive
23,Cc1noc(C)c1S(=O)(=O)N1CCCC(C(=O)Nc2nccs2)C1 (stereo unspecified),3.98 µM [single pt active] (active)
